Screen size: about 340,000 compounds; about 3,300 (0.97%) were called active. For the sample, actives were picked, then their nearest neighbours and some compounds at random. Values without a mark were called inactive.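 How the source made its calls: active means maximum activity change below -70%; inconclusive means maximum activity change from -70% to -50%; inactive means maximum activity change above -50%.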
Test system: Potassium voltage-gated channel subfamily H member 2, brain isoform KCNH2 3.1 (human)
Assay: qHTS for Inhibitors of KCHN2 3.1: Mutant qHTS
Settings: U2OS KCNH2 3.1, thallium flux FluxOr; stronger effect = lower value
Procedure, shortened: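 U2OS cells transduced with KCNH2 3.1 mutant virus (1.77 x 10^8 /mL, 4 h), plated overnight at 37 C, loaded 45 min with FluxOr dye plus Red40 quencher. Thallium flux rate constant from kinetic reads after stimulation buffer, normalised to controls.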
On the % scale 0 is the no-effect control and ±100 the full control effect.

| SMILES | activity change |
| --- | --- |
| Cc1cc(=O)c2ccc(NC(=O)c3ccccc3)cc2[nH]1 | 3.07% |
| NC(=S)NN=Cc1ccc(OC(=O)COc2cc(Cl)c(Cl)cc2Cl)cn1 | -0.923% |
| O=C(CCc1ccc(O)cc1)NN=Cc1cc(Br)ccc1O | 1.97% |
| C[C@H]1CN([C@@H](C)CO)C(=O)c2cc(Br)cnc2O[C@H]1CN(C)S(=O)(=O)c1cccs1 | -4.3% |
| C#Cc1cc(N2CCN(C(=O)c3ccoc3)CC2)n2nc(-c3cccc(Cl)c3)cc2n1 | 2.49% |
| COc1cc(NC(=O)C2=C(C)OCCS2)c(Cl)cc1C(=O)NCCCN1CCCC(C)C1 (stereo not drawn) | -7.47% |
| COc1ccc(C2C(C#N)=C(N)Oc3n[nH]c(C)c32)cc1CN1CCN(c2ccc(F)cc2)CC1 (stereo not drawn) | -93.4% (active) |
| CCc1nccn1S(=O)(=O)c1cccc([N+](=O)[O-])c1 | -98.3% (active) |
| CNC(=O)C1CN(C(=O)c2cccc(S(=O)(=O)N3CCc4ccccc43)c2)c2ccccc2O1 (stereo not drawn) | -2.85% |
| Cc1nc2nc[nH]n2c(=O)c1C/C=C/c1ccccc1 | -5.87% |
| CCN=C1S/C(=C\c2cc(Br)ccc2OCC(=O)OCC)C(=O)N1CC | -71.6% (active) |
| CCOC(=O)CSc1nc2c(c(=O)n(Cc3ccccc3Cl)c(=O)n2C)n1C | -10.8% |
| Cc1noc(C)c1NC(=O)N(C)C[C@@H]1Oc2cc(Br)ccc2S(=O)(=O)N([C@@H](C)CO)C[C@H]1C | -17.2% |
| CN1OC[C@@H]2CN(S(=O)(=O)c3cccc(C(F)(F)F)c3)[C@H](c3ccc(-c4cc5ccccc5o4)cc3)C[C@@H]21 | -6.35% |
| COc1ccc(NC(=O)C2=CC(c3ccc(OC)c(OC)c3)=NS(=O)(=O)N2C)cc1 | -5.31% |
| O=C(Nc1cccc2ccccc12)NC1CC1 | -0.285% |
| CCCC[C@@H]1CN=C(N)N1CCc1cccc(F)c1 | 17.6% |
| CSc1ncnc2c1ncn2CCCNCc1cccs1 | 3.07% |
| CSc1ncnc2c1ncn2CCCNCC1CCCCC1 | -15.7% |
| COc1ccc([C@H]2N[C@]3(CCCN(CC4CCCCC4)C3=O)[C@H]3C(=O)N(C)C(=O)[C@@H]23)cc1 | 4.21% |
| COC(=O)[C@H](Cc1ccccc1)NC(=O)[C@@H]1C[C@H]1[C@@H](NC(=O)OCc1ccccc1)c1ccccc1 | -95.1% (active) |

| SMILES | activity change |
| --- | --- |
| CCc1cc(C(=O)N(CC)CC(=O)Nc2c(F)cccc2F)sc1C | 6.15% |
| O=C(c1ccc(Cl)c([N+](=O)[O-])c1)N1CCN(c2ccccc2)CC1 | 9.67% |
| CCOc1ccc(C2c3[nH]c4ccccc4c3CCN2Cc2cn(CC)nc2C)cc1 (stereo not drawn) | -7.11% |
| CN(C(=O)c1cccc(NC(=O)Cc2cccc([N+](=O)[O-])c2)c1)C1CCCCC1 | 18.4% |
| Cc1cccc(C)c1NC(=O)N1CC(C)OC(C)C1 (stereo not drawn) | -192% (active) |
| C[C@H]1CN([C@@H](C)CO)C(=O)c2cc(C3=CCCCC3)cnc2O[C@@H]1CN(C)C(=O)Cc1ccccc1 | -6.94% |
| Cc1ccc2c(c1)N(S(=O)(=O)c1cc(-c3cc(C)no3)ccc1C)CCO2 | -82.2% (active) |
| O=C(Nc1c(-c2ccccc2)nc2c(Br)cc(Br)cn12)c1ccco1 | -72.2% (active) |
| CN(C)C(CNC(=O)c1cc(Br)c(Br)s1)c1ccco1 (stereo not drawn) | -1.59% |
| CCc1cc(-c2nnn(CCC3COCCO3)c2CC)ccc1-c1cn(Cc2ccc3ccccc3c2)nn1 (stereo not drawn) | 0.058% |
| C[C@@H]1CN([C@@H](C)CO)S(=O)(=O)c2ccc(C#Cc3cccc(F)c3)cc2O[C@H]1CN(C)S(=O)(=O)c1cn(C)cn1 | 7.52% |
| COc1ccc2c(CN3CCN(S(=O)(=O)c4cccs4)CC3)cc(=O)oc2c1 | -11.7% |
| CC(=O)Nc1ccc(OCC(O)CN2CCN(c3ccccc3Cl)CC2)cc1 (stereo not drawn) | -1.41% |
| CC(=O)c1ccc(NC(=O)N[C@@H](Cc2ccccc2)C(=O)O)cc1 | 0.757% |
| CCOC(=O)c1c(NC(=S)SC)sc(C(=O)N2CCc3ccccc3C2)c1C | -4.73% |
| O=S(=O)(NC1CCCC1)c1ccc(-n2cnnn2)cc1 | 5.4% |
| COc1ccc(S(=O)(=O)N2CCCCC2)cc1C(=O)NC1CCS(=O)(=O)C1 (stereo not drawn) | 26.3% |
| CCn1ccnc1CN(C)Cc1nc(-c2ccc3c(c2)OCO3)no1 | -1.19% |
| CNC(=O)/C(=C\C=C\c1ccccc1)NC(=O)c1ccc([N+](=O)[O-])cc1 | -78.9% (active) |
| CCOc1cc(/C=N/NC(=O)CN2CCCCC2)ccc1O | 1.68% |
| CCc1c(N=O)c(-c2ccccc2)n(O)[n+]1[O-] | -12.8% |

| SMILES | activity change |
| --- | --- |
| COc1cc(NC(=O)c2ccccc2NS(=O)(=O)c2ccc(Cl)s2)cc(OC)c1 | -9.39% |
| Cc1ccc(C)c(NC(=S)NNC(=O)c2csc(C)c2)c1 | -0.222% |
| COc1ccc(CSc2nc(N3CCOCC3)c3c(c2C#N)CC(C)(C)OC3)cc1 | -85.2% (active) |
| N#Cc1ccc(C2=CC(=O)C[C@H](c3ccc(Cl)cc3)C2)cc1 | -83.2% (active) |
| CC1(C)Cc2cccc(OCC(=O)N3CCN(c4ccc([N+](=O)[O-])cc4)CC3)c2O1 | -91.8% (active) |
| O=C1NN(c2ccccc2)C(=O)/C1=C/c1ccc(-c2cccc(C(=O)O)c2)o1 | 28.7% |
| COc1ccc([C@H]2CC(=O)C=C(c3ccc(CO)cc3)C2)cc1 | 22.6% |
| OC(CN1C2=NCCCN2c2ccccc21)c1ccc(Br)cc1 (stereo not drawn) | -80.8% (active) |
| CCN1C(=O)[C@H]2[C@@H](c3ccccc3)N[C@]3(CCCN(Cc4ccc(C)cc4)C3=O)[C@H]2C1=O | 28.9% |
| Cc1ccc(C(=O)OCC(=O)NC2CCCCCCC2)cc1C | 8.83% |
| COc1ccc(N2CC(NS(=O)(=O)c3ccc4ccccc4c3)CC2=O)cc1 (stereo not drawn) | -102% (active) |
| C[C@H]1CN([C@@H](C)CO)C(=O)CCCn2cc(nn2)CO[C@@H]1CN(C)S(=O)(=O)c1ccc(-n2cccn2)cc1 | 5.9% |
| COc1ccc(C(C)(C)C)cc1NC(=O)CN(C)C1=NS(=O)(=O)c2ccccc21 | -5.7% |
| COc1ccc(SC[C@H](Cc2ccccc2)N2CCN(CCc3ccccc3)CCC2=O)cc1 | -105% (active) |
| OC(COc1ccccc1)CN1CCN(c2cccc(Cl)c2)CC1 (stereo not drawn) | -33.9% |
| O=C(C(c1ccccc1)c1ccccc1)N1CCN(CC(O)COc2ccccc2)CC1 (stereo not drawn) | -70.2% (active) |
| C[N+]1(CC(O)COc2ccccc2)CCN(C(=O)c2ccc([N+](=O)[O-])cc2)CC1 (stereo not drawn) | -11.2% |
| COC(=O)C(Cc1c[nH]c2ccccc12)NC(=O)CCNC(=O)c1ccco1 (stereo not drawn) | 3.09% |
| Cc1ccc(C(CNC(=O)Nc2cccc(C)c2)N2CCN(C)CC2)cc1 (stereo not drawn) | 3.75% |
| Cc1cccn2c(CNCC(C)Oc3cccnc3)c(C(=O)N3CCOCC3)nc12 (stereo not drawn) | 1.22% |
| CCC(C)NC(=O)c1ccc(N2CCC3(CC2)OCCO3)c([N+](=O)[O-])c1 (stereo not drawn) | 15.4% |

| SMILES | activity change |
| --- | --- |
| COc1ccc(S(=O)(=O)N2CCCCC2)cc1NC(=O)COc1ccccc1 | -11.6% |
| Cc1cc2cc3n(c2nn1)N=C(Cl)CC3 | -0.335% |
| CN1CCn2cnc(C(=O)NCC(=O)OC(C)(C)C)c2C1=O | 8.04% |
| Cc1cc2c(cc1C)N(Cc1ccccc1)C1=NCCCN12 | -15.2% |
| CCOC(=O)C(=Cc1ccccc1)C(=O)c1ccccc1 | -13.1% |
| O=C1c2ccccc2C(=O)c2c1cccc2N1CCN(CCO)CC1 | -26.5% |
| O=C(C[C@H]1C[C@H]2c3cc(NS(=O)(=O)c4ccc(F)cc4)ccc3O[C@H]2[C@H](CO)O1)NCc1cc(F)ccc1F | -4.51% |
| CCN(CC(=O)Nc1ccc(NC(C)=O)cc1)C(=O)C1CC(=O)N(c2ccc3c(c2)OCCO3)C1 (stereo not drawn) | 0.735% |
| Cc1ccc(-c2ccc(CN3C(C)C(=O)N(Cc4cn(CCC5OCCCO5)nn4)CCS3(=O)=O)cc2)cc1 (stereo not drawn) | -4.85% |
| COc1ccc(NC(=O)CN2C(=O)CSC2=O)cc1 | 5.91% |
| COc1ccc(-c2csc(Nc3cccc(C)n3)n2)cc1OC | -0.0615% |
| Cc1ccc(NC(=O)c2ccn(C(=O)Nc3ccccc3)n2)c(C)c1 | 11.1% |
| CC1=C(C(=O)N2CCOCC2)CC(CC(=O)NCCN2CCOCC2)C(=O)N1CCC1=CCCCC1 (stereo not drawn) | 16% |
| Cn1c(SCC(=O)N2CCCc3ccccc32)nc2ccccc2c1=O | -2.54% |
| CCOc1ccc(Br)cc1S(=O)(=O)N1CCC(C(=O)O)CC1 | -119% (active) |
| CCCCCC(=O)N1C[C@H](O)[C@@H](n2cc(COC(=O)c3ccccc3)nn2)C[C@@H]1c1ccc(C)cc1 | -34.6% |
| O=C(N=C1SC2CS(=O)(=O)CC2N1Cc1ccccc1)c1ccccc1 (stereo not drawn) | -10.6% |
| CC1=C(C(=O)N2CCOCC2)CC(CC(=O)NCc2ccco2)C(=O)N1Cc1ccc(F)cc1 (stereo not drawn) | -24.5% |
| O=C(COC(=O)c1ccc(S(=O)(=O)N2CCCCCC2)cc1)Nc1ccccc1C(F)(F)F | -2.65% |
| COc1cc2nnn(-c3ccncc3)c2cc1OC | -4.09% |
